Drawing on PubChem BioAssay AID2567 (National Center for Advancing Translational Sciences (NCATS), 2010), this text covers Potency for 40 compounds.

Records with an inconclusive call do not appear. Entries that show only a call come without a potency. Activity calls are given as the source filed them. Calls follow the shape of the dose curve; as a rule, active = well fitted antagonist curve with a large enough effect in the main read-out, with a control signal flat; inconclusive = small, poorly fitted or top-dose-only effect; inactive = no such curve, though single readings can be large or run the other way.

Neuropeptide S receptor (Homo sapiens), sequence (Q6W5P4 whole entry, looked up): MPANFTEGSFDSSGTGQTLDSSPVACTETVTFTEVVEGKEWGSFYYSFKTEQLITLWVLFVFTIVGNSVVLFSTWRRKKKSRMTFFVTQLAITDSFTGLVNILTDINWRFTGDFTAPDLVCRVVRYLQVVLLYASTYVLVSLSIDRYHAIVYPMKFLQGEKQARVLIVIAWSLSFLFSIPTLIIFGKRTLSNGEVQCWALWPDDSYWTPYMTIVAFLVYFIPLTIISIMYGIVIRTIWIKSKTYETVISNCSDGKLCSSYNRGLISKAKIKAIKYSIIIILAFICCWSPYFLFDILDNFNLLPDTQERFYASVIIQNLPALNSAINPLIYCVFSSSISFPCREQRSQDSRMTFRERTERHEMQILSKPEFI

In this experiment the target is Neuropeptide S receptor (Homo sapiens) (UniProt Q6W5P4). Description: Confirmation Concentration-Response Assay for Antagonists of the Neuropeptide S Receptor: Calcium Signal Transduction, SAR for Probe. As to conditions: CHO-NPSR cells, NPS-induced calcium fluorescence, FDSS; series mostly up to 19.3 µM. An excerpt:
NIH Chemical Genomics Center [NCGC] NIH Molecular Libraries Probe Production centers Network [MLPCN] MLPCN Grant: X01-DA026210-01 Assay Submitter (PI): Heilig, Markus Alexander NCGC Assay Overview: Neuropeptide S receptor (NPSR), previously known as GPR154, is a recently de-orphanized G protein coupled receptor. Its endogenous ligand is the 20 amino acids peptide Neuropeptide S (NPS). […] NPS and its receptor are found in various tissues. Specifically they are highly expressed in brain areas that have been implicated in modulation of arousal, stress and anxiety. Central administration of NPS in mice produces an unusual profile of activity by inducing wakefulness and arousal, while at the same time suppressing anxiety. Therefore, NPSR may represent a novel drug target for the treatment of sleep and anxiety disorders. To identify NPSR antagonists, we developed a cell-based assay with transfected NPS receptor. NPS can stimulate the production of cAMP as well as release intracellular calcium in Chinese hamster ovary cells stably expressing NPS receptor. This change in intracellular calcium can be detected using a calcium indicator dye on a calcium imaging plate reader system (FDSS).
NCGC Assay Protocol Summary: A Chinese hamster ovary (CHO) cell line stably expressing the NPS receptor (CHO-NPSR) was obtained from Dr. Heilig lab at NIAAA and maintained in F-12 Kaighn's media (Invitrogen, Carlsbad, CA, 21127) supplemented with 10 % FBS, 100 units/ml penicillin, 100 ug/ml streptomycin and 250 ug/ml geneticin at 37C, 5% CO2 in a humidified atmosphere. Before the assay, aliquots of cells were frozen and stored at -135C. The assay was performed on a FDSS-7000 kinetic plate reader in 1536-well format. For both agonist (1-220s) and antagonist (221-400s) phases, the maximums of kinetic fluorescence responses were converted separately into text files using the instrument's software data export utility. Data for agonist response were normalized to the controls for basal activity (DMSO only) and 100% activation (NPS). […] AC50 values were determined from concentration-response data modeled with the standard Hill equation. NPS 1536-well FDSS assay protocol: (1) Frozen CHO-NPSR cells were thaw, washed once with fresh media and resuspended in F-12 Kaighn's media supplemented with 10 % FBS, 100 units/ml penicillin and 100 ug/ml streptomycin. Cells were plated at 3 ul/well (1200 cells) to black, clear-bottom, tissue-culture treated 1536-well plates, and then cultured at 37C, 5 % CO2 for 16 to 30 hours. (2) Add 3 ul of calcium dye (from High Performance PBX Calcium Assay Kit, BD Biosciences). The calcium dye was prepared according to the manufactory's instruction. (3) Incubation at 37C, 5 % CO2 for 60 to 120 min. (4) Load plates to FDSS-7000. The following steps were performed on FDSS-7000. (5) Record fluorescent background (Ex 480 nm, Em 520-560 nm) for 10 s. (6) Add 23 nl/well of compound in DMSO solution. The final titration for each compound was between 0.6 nM and 46 uM. Record agonist response for 210 s. (7) Add 2 ul of stimulation reagent (1X HBSS buffer, 0.1% BSA, 60 nM NPS). Record antagonist response for 140 s. Keywords: MLSMR, MLPCN, NIH Roadmap, qHTS, NCGC, NPS, Neuropeptide S Antagonists
With `CC1(C)O[C@@H]2C[C@H]3[C@@H]4C[C@H](F)C5=CC(=O)CC[C@]5(C)[C@H]4[C@@H](O)C[C@]3(C)[C@]2(C(=O)CO)O1`, the Potency result was “inactive”.

Regarding `Cc1c(P(=S)(c2ccccc2)c2ccccc2)c2ccccc2n1CCc1ccccc1`, the Potency result was “inactive”.

For the compound `Cc1nnc(NC(=O)c2cccc(S(=O)(=O)N3CCc4ccccc43)c2)s1`, the Potency result was “inactive”.

As for `Cc1nn(C)cc1/C=N/NC(=S)Nc1ccccc1`, the Potency result is “inactive”.

Regarding `COc1cccc(C2c3c(ncn(-c4ccccc4C)c3=N)Oc3ccc4ccccc4c32)c1` (stereo not given), the Potency was 5520 nM (active).

Regarding `COc1ccc(C2c3c(n(CCc4ccccc4)cnc3=N)Oc3ccc4ccccc4c32)cc1OC` (stereo not given), the Potency entry was “inactive”.

As for `CN(C)c1nc(=Nc2cccc(Cl)c2)ss1`, the Potency entry was “inactive”.

As for `COc1ccc(-n2cnc3c(c2=N)C(c2cccc(OC)c2)c2c(ccc4ccccc24)O3)cc1` (stereo not given), the Potency is 4380 nM (active).

Take `CCC(C)(CCN1CCOCC1)N(Cc1cc2ccccc2n(C)c1=O)C(=O)C1CCCCC1` (stereo not given): the Potency was 110 nM (active).

With `COc1ccc(C2c3c(N)nc(Cc4ccccc4)nc3Oc3ccc4ccccc4c32)cc1OC` (stereo not given), the Potency result was “inactive”.

In the case of `COc1cccc(C2c3c(ncn(-c4cccc(C)c4)c3=N)Oc3ccc4ccccc4c32)c1` (stereo not given), the Potency was 4380 nM (active).

In the case of `Cc1c(P(=S)(c2ccccc2)c2ccccc2)c2ccccc2n1C/C=C/c1ccccc1`, the Potency entry is “inactive”.

Regarding `Cc1ccc(S(=O)(=O)Nc2cccc3ncccc23)s1`, the Potency was 3160 nM (active).

Take `CC(=O)c1sc(N/N=C\c2ccccc2O)nc1C`: the Potency is 1120 nM (active).

With `COc1cccc(C2c3c(ncn(-c4ccccc4Br)c3=N)Oc3ccc4ccccc4c32)c1` (stereo not given), the Potency is 5520 nM (active).

In the case of `CC1(C)Cc2c(c(N3CCOCC3)nc3sc4c(NCC5CCCO5)nnnc4c23)CS1` (stereo not given), the Potency result is “inactive”.

With `COc1ccc(C2c3c(nc(C)[nH]c3=O)Oc3ccc4ccccc4c32)cc1OC` (stereo not given), the Potency entry was “inactive”.

`S=C(Nc1ccccc1)Nc1nccs1`: the Potency result is “inactive”.

In the case of `Cc1c(C(O)(c2ccccc2)c2ccccc2)[n+]2ccccc2n1C`, the Potency result was “inactive”.

Turning to `C/C(=N\NC(=S)NC1CCCCC1)c1c(F)cccc1F`, the Potency entry was “inactive”.

Regarding `COc1cccc(C2c3c(ncn(-c4ccc5c(c4)OCO5)c3=N)Oc3ccc4ccccc4c32)c1` (stereo not given), the Potency is 552 nM (active).

For `Cn1nc(-c2ccc(Cl)cc2)nc2c(=O)n(C)c(=O)nc1-2`, the Potency entry is “inactive”.

On to `CC(C)Cc1nc(N2CCN(C(=O)c3ccccc3)CC2)c(C#N)c2c1CCC2`, for which the Potency entry is “inactive”.

For the compound `Cc1c(P(=S)(c2ccccc2)c2ccccc2)c2ccccc2n1Cc1ccccc1`, the Potency entry was “inactive”.

As to `OC(c1ccccc1)(c1ccccc1)c1cnc2ccccn12`, the Potency result is “inactive”.

In the case of `O=C(/C=C/c1ccco1)NC(=S)Nc1nc(-c2ccc3ccccc3c2)cs1`, the Potency entry is “inactive”.

For the compound `COc1cccc2sc(Nc3nc(-c4ccccn4)cs3)nc12`, the Potency is 3160 nM (active).

Take `CCCCOc1ccc(OCCCN2CCOCC2)cc1`: the Potency result was “inactive”.

As to `CCSc1nc2c(c(=O)n1Cc1ccccc1)SC(C)C2` (stereo not given), the Potency result was “inactive”.

With `C(=N\Nc1nc(-c2ccccn2)nc2ccccc12)/c1ccccc1`, the Potency result is “inactive”.

Regarding `COc1cccc(C2c3c(ncn(-c4cccc(F)c4)c3=N)Oc3ccc4ccccc4c32)c1` (stereo not given), the Potency is 220 nM (active).

Take `Cc1nc2ccccn2c1P(=O)(c1ccccc1)c1ccccc1`: the Potency result is “inactive”.

Regarding `COc1ccc(C2c3ccccc3Oc3ncn(CCN4CCOCC4)c(=N)c32)cc1OC` (stereo not given), the Potency was 694 nM (active).

On to `NC(=S)N/N=C/c1ncc(C(F)(F)F)cc1Cl`, for which the Potency result is “inactive”.

`CCCCCN1C=CC=C/C1=C\C=C(C#N)C#N`: the Potency result was “inactive”.

Consider `COc1ccc(C2c3c(nc(Cc4ccccc4)[nH]c3=O)Oc3ccc4ccccc4c32)cc1OC` (stereo not given), for which the Potency entry was “inactive”.

In the case of `COc1cccc(C2c3c(ncn(-c4ccccc4-c4ccccc4)c3=N)Oc3ccc4ccccc4c32)c1` (stereo not given), the Potency entry is “inactive”.

For the compound `COc1cccc(C2c3c(ncn(-c4ccccc4SC)c3=N)Oc3ccc4ccccc4c32)c1` (stereo not given), the Potency is 438 nM (active).

Regarding `COc1ccc(C2c3c(N)nc(CCCc4ccccc4)nc3Oc3ccc4ccccc4c32)cc1OC` (stereo not given), the Potency result is “inactive”.

Regarding `COC(=O)c1ccc(C(=O)OC)c(NC(=O)CSc2cccc[n+]2[O-])c1`, the Potency entry was “inactive”.
